Source: PubChem
PAFAH2 FP inh: PAFAH2 (human) inhibition; recombinant PAFAH2, FP-rhodamine activity probe, fluorescence polarization; 340,000 tested, 0.99% active; inhibition, % at 3.39 µM; Q99487;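 active = inhibition above the mean over all tested compounds plus 3 SD, cut at about 30% in these data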;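 also: inhibitors block probe labeling of enzyme so polarization drops; 0% = enzyme with DMSO and 100% = wells lacking PAFAH2 protein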
pPAFAH FP inh: pPAFAH (human) enzyme inhibition | Q13093 | recombinant pPAFAH, FP-rhodamine probe fluorescence polarization | inhibition, % at 3.39 µM | 330,000 tested, 1.5% active | AID 463082;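 active = inhibition above the mean inhibition across the screen plus 3 SD, cut at about 25% in these data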;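 also: inhibitors block binding of the rhodamine activity-based probe so polarization drops; 0% = enzyme with DMSO and 100% = wells lacking pPAFAH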
Target sequence (Q13093 whole entry, looked up): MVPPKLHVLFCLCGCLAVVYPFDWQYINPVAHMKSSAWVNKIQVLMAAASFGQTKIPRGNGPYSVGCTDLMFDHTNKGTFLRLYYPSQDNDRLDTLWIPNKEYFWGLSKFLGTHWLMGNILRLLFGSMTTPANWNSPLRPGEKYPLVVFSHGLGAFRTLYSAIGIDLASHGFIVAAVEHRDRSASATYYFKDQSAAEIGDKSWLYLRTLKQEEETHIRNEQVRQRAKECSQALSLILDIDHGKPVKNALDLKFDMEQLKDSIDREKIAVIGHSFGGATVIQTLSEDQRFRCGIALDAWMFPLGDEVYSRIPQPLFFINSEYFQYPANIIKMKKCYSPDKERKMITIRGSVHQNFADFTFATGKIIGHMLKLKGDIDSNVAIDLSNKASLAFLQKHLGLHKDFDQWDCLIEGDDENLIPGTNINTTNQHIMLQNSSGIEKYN
ZTA counter: counter-screen for EBNA-1 inhibitors: inhibitors of Epstein-Barr virus ZTA; ZTA-DNA binding, fluorescence polarization; inhibition, % at 11 µM; AID 2234; P03206; 320,000 tested, 0.15% active; in the data active = inhibition above about 33%
PAFAH1B3 FP inh: blocks human PAF acetylhydrolase 1B catalytic subunit 3; 340,000 tested, 0.28% active; recombinant PAFAH1B3, FP-rhodamine probe, fluorescence polarization; inhibition, % at 3.39 µM; Q15102;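 active = inhibition above the screen-wide average of all tested compounds plus 3 SD, cut at about 25% in these data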;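 also: 0% = enzyme with DMSO only and 100% = wells lacking PAFAH1B3 protein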
EBNA-1 inhibitor: blocks EBNA-1 binding to DNA. EBNA-1 DNA binding, fluorescence polarization. inhibition, % at 14.8 µM. 300,000 tested, 0.34% active; in the data active = inhibition above about 28%
PAFAH1B2 FP inh: inhibitors of human PAFAH1B2; 340,000 tested, 1.2% active; inhibition, % at 3.39 µM; P68402; AID 492953; recombinant PAFAH1B2, FP-rhodamine activity probe, fluorescence polarization;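 active = inhibition above the mean of all tested compounds plus 3 SD, cut at about 24% in these data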;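 also: 0% = enzyme with DMSO and 100% = wells lacking PAFAH1B2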
* marks the source's active call; other numbers are inactive results; . = not tested or not shown. In the library only some 2.9% were active in any assay of this set; here they are far more common.

SMILES	PAFAH2 FP inh	pPAFAH FP inh	ZTA counter	PAFAH1B3 FP inh	EBNA-1 inhibitor	PAFAH1B2 FP inh
CCc1cc(=O)oc2c3c(cc(OCC(=O)NCCCC(=O)O)c12)OC(C)(C)CC3	39*	32*	13	12	-1	2
O=C(COC(=O)C1CC2CCCC(C1)C2=O)NNC(=O)c1ccccc1F (configuration not stated)	7	10	-14	5	-19	3
O=C(COC(=O)Cc1ccsc1)Nc1cccc(F)c1	17	29*	-17	3	.	9
CCCC1=Nc2cc(C(=O)N3CCC(C(=O)OCC)CC3)ccc2Sc2ccccc21	8	11	-7	-3	1	7
Cc1ccc(S(=O)(=O)NCCC(=O)Nc2ccc(Cl)c(Cl)c2)cc1C	-3	0	5	-3	2	25*
N=C1/C(=C\c2ccc(SCc3ccccc3)o2)C(=O)N=C2SC(CC(=O)N3CCOCC3)=NN12	25	30*	-17	2	1	22
Cc1ccc(C=C2C(Cl)=C(Cl)C(Cl)=C2Cl)cc1	.	41*	7	.	1	.
Cc1nnc(NC(=O)CC23CC4CC(CC(C4)C2)C3)s1	3	3	24	7	8	28*
O=S(=O)(Nc1ccccc1)c1ccc(S(=O)(=O)N2CCCC2)cc1	-1	27*	10	1	.	6
COCCn1c(=O)[nH]c2cc(C(=O)Nc3cccc(C(C)=O)c3)ccc2c1=O	-6	0	8	-1	6	3
O=C(O)CCc1ccc(-c2ccc(F)cc2)n1Cc1ccco1	7	12	-5	-1	3	29*
COc1ccc(C(=O)Oc2c(CN3CCOCC3)cc(Cl)c3cccnc23)cc1	2	4	-12	10	-10	-1
Cc1c(NS(=O)(=O)c2cccs2)cccc1-c1nc2cccnc2s1	-7	15	30	2	7	1
Nc1ccc(O)cc1C(=O)OCC(=O)C12CC3CC(CC(C3)C1)C2	86*	29*	-14	-6	7	16
COc1ccc(/C=N/NC(=O)c2cc3c(OC)ccc(OC)c3[nH]2)cc1O	5	24	-13	22	5	29*
COc1ccc(OC)c(Nc2nc(NCc3ccco3)c3ccccc3n2)c1	-1	25*	0	13	-5	3
S=C(NCc1ccco1)N/N=C/c1ccc(Cl)cc1	2	7	8	-10	-3	3
CC(=O)Nc1ccc(NC2=C/C(=N/S(=O)(=O)c3cccs3)c3ccccc3C2=O)cc1	.	31*	23	.	-4	.
COc1cccc(NC(=O)CCNC(=O)N2CC(=O)Nc3ccccc32)c1	6	1	16	9	-6	0
CCOc1ccc(S(=O)(=O)NCCC(=O)OCC(=O)NC(=O)c2cccn2C)cc1	2	25*	.	10	.	0
CCc1nnc(SCC(=O)Nc2ccccc2)n1CC1CCCO1 (configuration not stated)	-1	.	.	-4	.	3
COc1ccc2c(-c3ccccc3)cc(SCC(=O)NC3CCS(=O)(=O)C3)nc2c1 (configuration not stated)	1	23	-6	2	-1	-1
CCCS(=O)(=O)c1c(S(=O)(=O)CCC)c2c(C(N)=O)cccn2c1C(=O)c1ccc(F)cc1	0	0	1	8	-4	3
COC(=O)c1cc(Br)cn1S(=O)(=O)c1ccccc1	0	7	-7	1	3	2
CC(C)NC(=O)[C@H]1N2C(=O)c3ccccc3C2SC1(C)C (some centres not stated)	3	6	17	4	-4	6
SMILES	PAFAH2 FP inh	pPAFAH FP inh	ZTA counter	PAFAH1B3 FP inh	EBNA-1 inhibitor	PAFAH1B2 FP inh
Cc1ccc(CNC(=O)CCSCc2ccccc2F)cc1	-3	11	-24	6	-4	9
Oc1ccc(/C=N/N2CCN(C3c4ccccc4-c4ccccc43)CC2)cc1	2	6	13	3	4	15
CN(CC(=O)Nc1ccccc1C(=O)NC1CC1)Cc1ccc(N(C)C)cc1	0	0	-13	-7	.	-6
COc1ccc2c(c1)c1ccc3c(c1n2C)C(=O)C=CC3=O	36*	.	.	31*	.	45*
CCCc1ccc(-c2cc(C(=O)NN3CCOCC3)c3ccccc3n2)cc1	-3	-1	15	5	-3	2
COc1ccc(NC(=O)NC2CCCCC2C)cc1 (configuration not stated)	7	4	-8	1	10	2
CC1OC(Nc2ccc(N=Nc3ccccc3)cc2)C(O)C(O)C1O (configuration not stated)	2	2	-2	5	-3	1
CC(C)(C)c1ccc(/C=C(\C#N)C(=O)NC2CC2)cc1	.	5	-3	.	-3	.
Cc1ccc(S(=O)(=O)Nc2ccc(S(=O)(=O)N3CCCC3)cc2)cc1	0	-3	0	8	-8	4
CCN(CC(=O)NCc1cccs1)C(=O)CCOc1ccccc1	-2	3	.	2	.	1
COc1ccc(OC)c(NC(=O)COC(=O)/C=C/c2ccccc2Cl)c1	7	23	6	7	0	-3
COc1ccc2c(c1)C(=NNc1ccc(C(=O)O)cc1)c1cc(OC)ccc1-2	21	31*	12	27*	21	11
O=C(NNC(=O)c1cc2ccccc2cc1O)Nc1ccc(Br)cc1	-10	26*	-7	11	2	3
COC(=O)c1ccc(COc2ccc(/C=N/NC(N)=S)cc2)o1	.	5	-8	.	2	.
Cc1ccc(/C=C2/C(=N)N3N=C(CC(=O)N4CCCC4)SC3=NC2=O)cc1	8	25*	-4	2	-9	6
CCC1CN(C(=O)NCc2ccccc2)c2cc(C)ccc2O1 (configuration not stated)	71*	.	.	50*	.	36*
CC(C)CNc1nc(N)c([N+](=O)[O-])c(NCC2CCCO2)n1 (configuration not stated)	1	2	4	7	-9	0
O=C(COC(=O)C12CC3CC(CC(Br)(C3)C1)C2)NNC(=O)c1ccccc1	3	4	-6	5	.	52*
CCOc1ccc(S(=O)(=O)Nc2nc3ccccc3nc2Nc2ccc(N3CCOCC3)cc2)cc1	19	33*	10	5	9	8
Cc1onc(-c2ccccc2)c1NC(=O)N(CCC#N)Cc1cccs1	3	1	2	2	9	-1
COc1ccccc1NC(=O)CN1C(=O)NC2(CCCc3ccccc32)C1=O (configuration not stated)	-8	-1	8	-1	.	2
CCOc1ccc(N(Cc2ccc(C(=O)O)cc2)S(=O)(=O)c2ccc(C)cc2)cc1	5	1	16	5	-5	4
O=C(NCCO)Nc1ccc2nc(-c3ccco3)c(-c3ccco3)nc2c1	.	72*	42*	.	23	.
